Only some compounds are listed: those with a hit (about 4.8% of all), similar ones and a draw of the others.
hgDAF-12 ag – hgDAF-12 agonism, primary luciferase screen; HEK293 GAL4-hgDAF12 UAS-luciferase reporter, agonist luminescence; normalized to butyrate control; activation, % at 6.8 µM; actives 1.8% (n = 370,000); AID 687014;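 active = activation above a cutoff set at the mean of all screened compounds plus 3 SD, cut at about 10% in these data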
DAX1 inh-1 – DAX1 (NR0B1) inhibition, primary screen; HEK293T StAR-luciferase reporter, SF-1/DAX-1 repression relief; inhibition, % at 6.8 µM; actives 1.1% (n = 370,000); AID 652010;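 active = inhibition above the mean over all tested compounds plus 3 SD, cut at about 3.6% in these data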;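 note: higher inhibition means more luminescence from relief of DAX-1 repression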
ssDAF-12 act – S. stercoralis DAF-12 activation, primary screen | AID 652126 | HEK293 ssDAF-12/GRIP1 lit1-tk-luc reporter, luminescence; % of 3 µM dafachronic acid response | activation, % at 6.8 µM | actives 1% (n = 370,000);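 active = activation above the mean over all tested compounds plus 3 SD, cut at about 0.9% in these data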
hcDAF-12 act – activators of H. contortus DAF-12 nuclear receptor. activation, % at 6.8 µM. HEK293 hcDAF-12 lit1-tk-luc reporter, luminescence; 0% DMSO, 100% Δ7-dafachronic acid. actives 1.4% (n = 370,000);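 active = activation above the mean of all tested compounds plus 3 SD, cut at about 5.5% in these data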
DAX1 inh-2 – inhibits human nuclear receptor DAX1. P51843. HEK293 Gal4-DAX1 luciferase reporter, luminescence. inhibition, % at 6.75 µM. actives 0.99% (n = 340,000);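 active = inhibition above the mean over all tested compounds plus 3 SD, cut at about 4.2% in these data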;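 note: inhibition shows as a rise in luminescence from relieved DAX1 repression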
Target sequence (P51843 207-470 limits assumed): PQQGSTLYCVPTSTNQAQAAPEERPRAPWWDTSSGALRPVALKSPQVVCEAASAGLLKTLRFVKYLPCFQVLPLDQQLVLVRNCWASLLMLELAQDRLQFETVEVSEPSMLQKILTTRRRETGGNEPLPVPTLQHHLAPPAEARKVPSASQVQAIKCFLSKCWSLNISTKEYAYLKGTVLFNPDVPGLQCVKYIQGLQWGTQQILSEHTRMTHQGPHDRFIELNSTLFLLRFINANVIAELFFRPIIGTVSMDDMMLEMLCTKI
SMARCA2 act – increases SMARCA2 function in MMTV reporter cells; MG213 cells, MMTV-luciferase reporter, dexamethasone, overnight; activation, % at 9.1 µM; actives 1% (n = 370,000); AID 652017; in the data active = activation above about 7.8%
LXR ag – activates human LXR-beta, counter-screen for hcDAF-12 agonists; shares compounds with hcDAF-12 act; HEK293 Gal4-LXR tk-luc reporter, luminescence, 24 h; normalized: DMSO 0%, positive control 100%; 3,400 tested, under 10 active; activation, % at 6.8 µM;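 active = mean percent activation of the reporter above a cutoff set as the average over tested compounds plus their standard deviation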
hcDAF12 ag – hcDAF-12 agonism, confirmation assay; AID 743032; actives 61% (n = 3,400); shares compounds with hcDAF-12 act; activation, % at 6.8 µM; HEK293 hcDAF-12 lit1-tk-luc reporter, luminescence; % of Δ7-dafachronic acid response;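 active = mean activation across triplicate tests above the threshold derived from the earlier primary screen, cut at about 5.5% in these data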
Each line names hits and unclear results; the compound was inactive in the other large screens (follow-up assays come after a bar, where shown).

C[C@H](NC(=O)[C@H](Cc1ccccc1)NC(=O)c1cc2cc(Cl)ccc2n1C)C(=O)O	hcDAF-12 act 6.8 | LXR ag inactive | hcDAF12 ag inactive
O=C(CSc1nnc(Nc2ccccc2F)s1)c1cc2ccccc2o1	hcDAF-12 act 7.8 | LXR ag inactive | hcDAF12 ag inactive
COc1ccccc1OCCNC(=O)c1cc(F)c(F)cc1Cl	hcDAF-12 act 7.8 | LXR ag inactive | hcDAF12 ag inactive
CN(C)C(CNC(=O)CCS(=O)(=O)c1ccccc1)c1ccccc1 (stereo not given)	hcDAF-12 act 8.9 | LXR ag inactive | hcDAF12 ag 7.1
Brc1ccc(-c2nc3ccccc3s2)s1	hgDAF-12 ag 12.8, ssDAF-12 act 1.2, hcDAF-12 act 10.0 | LXR ag inactive | hcDAF12 ag 11.4
O=C(NCCCN1CCOCC1)c1ccc(CS(=O)(=O)c2c(Cl)cccc2Cl)o1	none
CCCCCc1ccc(NC(=O)OCCCN2CCC3(CCC(c4ccccc4)CC3)C2=O)cc1 (stereo not given)	none (no result: DAX1 inh-2)
Cc1ccc(NC(=O)CSc2cn[nH]n2)cc1	hcDAF-12 act 7.0 | LXR ag inactive | hcDAF12 ag inactive
NC1=NC(c2cn[nH]c2-c2ccc(F)cc2)n2c(nc3ccccc32)N1 (stereo not given)	none (no result: DAX1 inh-2)
COc1cccc(C(=O)NC(=S)Nc2cccnc2)c1	ssDAF-12 act 1.0, hcDAF-12 act 7.8 | LXR ag inactive | hcDAF12 ag inactive
COc1cc2nc(Nc3ccc(C)c(C)c3)nc(N)c2cc1OC	none
C=CCN1C=CC(=CC=C(C#N)C#N)C=C1	hcDAF-12 act 8.5, DAX1 inh-2 4.5 | LXR ag inactive | hcDAF12 ag inactive
CN1CCN(C(=O)Nc2ccccc2CC[N+](=O)[O-])CC1	hcDAF-12 act 13.2 | LXR ag inactive | hcDAF12 ag inactive
O=C(Nc1ccccc1F)Nc1ccccc1F	none
CC(=O)c1sc2nc(C)cc(C)c2c1N	none
COc1ccccc1C1CC(c2cccs2)=NN1C(=O)CCC(=O)O (stereo not given)	hcDAF-12 act 7.0 | LXR ag inactive | hcDAF12 ag inactive
O=C(/C=C/c1ccco1)NC(=S)Nc1ccccc1O	hcDAF-12 act 6.8 (no result: DAX1 inh-2) | LXR ag inactive | hcDAF12 ag inactive
O=C(Nc1ccc(Br)cc1)c1cc2ccccn2n1	hgDAF-12 ag 12.5, hcDAF-12 act 6.9 | LXR ag inactive | hcDAF12 ag inactive
COc1cccc(N2CCN(c3ccc4nnc(CCC(=O)Nc5ccccc5OC)n4n3)CC2)c1	none
Clc1ccc(/C=N/NC2=Nc3cccc4cccc2c34)cc1	hcDAF-12 act 6.7 | LXR ag inactive | hcDAF12 ag 10.1
CN(C)S(=O)(=O)c1ccc(-c2cn3ccccc3n2)cc1	none
O=C(Nc1nnc(-c2cccs2)s1)C1CC1	none
O=[N+]([O-])c1ccccc1/C=C/C=Nn1c(-c2ccc(F)cc2)n[nH]c1=S	hcDAF-12 act 6.6 (no result: DAX1 inh-2) | LXR ag inactive | hcDAF12 ag inactive
Cc1ccc(C(=O)Nc2nc3ccc(S(C)(=O)=O)cc3s2)s1	none
COc1cc(OC)cc(C(=O)NC2=NCCS2)c1	none
COc1cccc(-c2cnc(C(O)c3ccc(Cl)c(Cl)c3)[nH]2)c1 (stereo not given)	none (no result: DAX1 inh-2)
CC(C)(CC(=O)O)CC(=O)N1CCN(c2cc(C(F)(F)F)nc3ccccc23)CC1	none (no result: hgDAF-12 ag, DAX1 inh-1, ssDAF-12 act, hcDAF-12 act, SMARCA2 act)
CSc1nc(O)c(/C=C2\C=Nc3ccccc32)[nH]1	hcDAF-12 act 12.1 | LXR ag inactive | hcDAF12 ag 10.5
Cc1ccc2nc(NC(=O)c3cccs3)sc2c1	hgDAF-12 ag 11, ssDAF-12 act 1.1, hcDAF-12 act 10 | LXR ag inactive | hcDAF12 ag 5.9
O=C(NC1CC1)C1CC(=O)N(c2ccc(F)cc2)C1 (stereo not given)	none
Nc1cccc(CCc2nc3cc4ccccc4cc3[nH]2)c1	hgDAF-12 ag 12.5, hcDAF-12 act 12.1 | LXR ag inactive | hcDAF12 ag 8.7
COc1cc(NC(=O)c2cc(-c3ccco3)on2)c(OC)cc1Cl	hcDAF-12 act 6.6 | LXR ag inactive | hcDAF12 ag 7.7
C=CCn1c(SCC(=O)NCCCC)nc2scc(-c3ccco3)c2c1=O	none
Cc1csc(N/N=C/c2ccccc2F)n1	hcDAF-12 act 7.2 | LXR ag inactive | hcDAF12 ag 10.2
CCOC(=O)C(=NCC1CCCO1)NNc1cc(Cl)ccc1Cl (stereo not given)	hcDAF-12 act 7.5 | LXR ag inactive | hcDAF12 ag inactive
CCN1CCN(C(=O)C2CCN(c3nnc(-n4c(C)ccc4C)s3)CC2)CC1	hcDAF-12 act 11 | LXR ag inactive | hcDAF12 ag inactive
COc1ccc(NC(=O)CN2CCC(C(N)=O)(N3CCCCC3)CC2)c(OC)c1	none
CCCNC(=O)c1ccc(-c2nc3ccccc3s2)s1	none
COc1cccc(C(=O)NNC2OC(CO)C(O)C2O)c1 (stereo not given)	none
CCOc1ccc(NC(=O)c2ccc(NC(=O)c3ccc(NC(N)=O)cc3)cc2)cc1	none (no result: DAX1 inh-2)
COc1ccccc1Cc1c(-c2ccc(F)cc2)nc2cc(C)c(Br)c(C)n12	ssDAF-12 act 1.1, hcDAF-12 act 8.6 (no result: DAX1 inh-2) | LXR ag inactive | hcDAF12 ag 6.7
C[C@H](NC(=O)c1ncn2c1C(=O)N[C@@H](C)C2)c1ccccc1	none
COc1ccc(Cl)cc1/C=C/c1ccc2cccc(O)c2n1	hcDAF-12 act 7.7 | LXR ag inactive | hcDAF12 ag inactive
CCc1ccc(C2c3[nH]c4ccccc4c3CCN2C(=O)CN2CCN(CC)CC2)cc1 (stereo not given)	hcDAF-12 act 8.5 | LXR ag inactive | hcDAF12 ag inactive
Cc1ccc(NC(=O)COC(=O)Cn2c(C)csc2=O)cc1	none
CC(=O)Nc1sc2c(c1-c1nc3ccccc3s1)CCN(C)C2	hcDAF-12 act 13.5 (no result: DAX1 inh-1, DAX1 inh-2, SMARCA2 act) | LXR ag inactive | hcDAF12 ag 9.4
Cc1ccc2c(CN3CCCCC3CCO)cc(=O)oc2c1 (stereo not given)	none
CCOCc1nnc(NC(=O)c2ccc3c(c2)OCO3)s1	none
O=c1[nH]c(=S)[nH]c2c1[C@H](CCc1cccc(Cl)c1)O[C@H](C1CCCC1)C2	none (no result: DAX1 inh-2)
CC1CCN(S(=O)(=O)N2CCC(C(=O)NCc3ccc(F)cc3Cl)CC2)CC1	none
CCCN1CCC2(CC1)NC(C(=O)O)Cc1c2[nH]c2ccccc12 (stereo not given)	none (no result: hgDAF-12 ag, DAX1 inh-1, ssDAF-12 act, hcDAF-12 act, SMARCA2 act)
COc1ccc2[nH]c(=O)c(CN(CCO)S(=O)(=O)c3ccc4c(c3)OCCO4)cc2c1	none
Cc1cccc(NNC(=S)Nc2ccccc2)c1	hcDAF-12 act 10.9 | LXR ag inactive | hcDAF12 ag inactive

Bioassay records as filed in PubChem.
